Over roughly 25,000 sequences, “ln(normalized median fluorescence intensity)” has its median near 9.3; the highest 2% begin near 10. Only a selection was taken, and the highest values are over-represented in it overall.

For the assay, the system named is PF3D7_0420300 AP2 domain 1 (GST-tagged). Description: gcPBM binding intensity (ln(normalized median fluorescence intensity)); higher = stronger DNA binding. In outline:
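Each value is the highest Masliner-normalised natural-log median intensity across replicate spots of either orientation of a probe. The probes were primer-extended double-stranded 36-bp intergenic genomic sequences on an Agilent 4 × 180k array, alongside negative controls, exposed for 1 h to GST-tagged P. falciparum DNA-binding domains expressed in E. coli. Bound protein was picked up with Alexa488 anti-GST antibody and scanned at 488 nm.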
With “TATATACGCAAACACACACACACATACACCCACATA [CACACA_site1724]”, the “gcPBM binding intensity (ln)” value worked out at 10.2.
The value for “AATACACCCAGACACACACACAAAAAAAAAAAAAAA [CACACA_site513]” was 9.51.
As to “AAAAAAAACAGACACACACACAAATACATACACAAA [CACACA_site705]”, the “gcPBM binding intensity (ln)” value worked out at 10.
The figure for “AAAATTCATAAATACACACACGCACATATATATATA [CACACA_site4227]” is 9.88; for “TATACACCCTAAAATACACACACACCCACCCATATA [CACACA_site9380]” it is 10.3.
As for “CAGATAGACTTATATGCATGCATTCACATACCAACA [TGCATGCA_site163]”, the “gcPBM binding intensity (ln)” value is 9.27.
The value for “AACAGACATACATACACACATACATACAGACATACA [CACACA_site1942]” was 9.9; that for TAATTCTTGTAAAATGTGCGCAGTAGATATAGTTTT was 9.27.
With “AAATATTATACAAAAAAAAAAAAAAAAAAAATATAT [CACACA_negctrl_site52]”, the “gcPBM binding intensity (ln)” value turned out to be 9.39.
The figure for “AAATATATTATAAATTGTACGTTTATATATATTATT [XGTACX_site5110]” is 9.35.
The value for “ATATATCTGTATGGCACACACGGATAAATATATATA [CACACA_site4668]” was 9.52; that for “TCTTTTTAGATATATACACACCGTGTCTACCTATAC [CACACA_site7551]” was 9.41.
The value for “TTTGGCTAGTCAAGTTGTACAAAAAAAAAAAAAAAA [XGTACX_site8382]” was 8.58.
With “TACACCCATGGACACACACACACGCATAAAAAAAAA [CACACA_site4933]”, the “gcPBM binding intensity (ln)” value was determined as 9.93.
The value for “AATACAATTTATAACACACACACAAGAATACCTATA [CACACA_site6705]” was 10.3; that for “CACGCATATATACATACATGCATATATACATCCATG [TGCATGCA_site667]” was 9.27.
The figure for “TTATGGTTATACATATGTACATATATATATATATAT [XGTACX_site1494]” is 9.29.
The value for “TTATACTGTTTCAGAAAAATAAAGAATGAAAGTATT [XGTACX_negctrl_site230]” was 9.23; that for “AAAAGATAATTATGCACACACACACCCAGACACAAC [CACACA_site5428]” was 10.1; that for “TAGAAGCAGAAACACACACACATACATACACATACA [CACACA_site1467]” was 9.99.
For “GTAGAGCATAATAAAACACACACATACATACATATA [CACACA_site8217]”, the “gcPBM binding intensity (ln)” value was 9.84.
As to “CATATAAAAGGACACACACACACATATATATATATA [CACACA_site4674]”, the “gcPBM binding intensity (ln)” value came out at 10.
On to “ATCATATGTATGCATACACACAAAAAGTTATTTATA [CACACA_site6325]”, for which the “gcPBM binding intensity (ln)” value worked out at 9.37.
The value for “AATGTACACCCACCCACACACAAACAAATATATATA [CACACA_site5521]” was 10.2; that for “TTTTTTATTTTTTACATATTTAGCTCATATTTATAT [GTGCAC_negctrl_site491]” was 9.44; that for “CATATACACGAACACACACACATATATATATATATA [CACACA_site4437]” was 9.84.
The figure for “AAATTATAAATAATTTGTACATAAAAATTGGTAAAG [XGTACX_site5197]” is 9.07.
The figure for “TATAGATACCTATACACACACACACGGACATATATA [CACACA_site7585]” is 10.2; for “CGCACCCACAGACACACACACACATATATATATATA [CACACA_site2202]” it is 10.2.
As for “AAAACAGACAAACACACACACACATATATATATATA [CACACA_site3393]”, the “gcPBM binding intensity (ln)” value came out at 10.
The value for “TAATCGAAACAAAGAACATGCAAACATATACCTATA [TGCATGCA_site894]” was 9.6; that for AAAAAAAAAAAAAAGGTGCAAATAAATTAACCTTAT was 9.16.
Turning to “ATATCGGGTGCATTAACACACATTTATTTGAATAAA [CACACA_site2350]”, the “gcPBM binding intensity (ln)” value came out at 9.24.
For “TTCATAAGAAGGAACTGTACATATTTTTCATTTTTT [XGTACX_site6770]”, the “gcPBM binding intensity (ln)” value is 9.15.
For “ACAAATGGAACTCCTACAAAAAATTTCCATAATATT [XGTACX_negctrl_site132]”, the “gcPBM binding intensity (ln)” value stood at 9.16.
The figure for “TACAGACTAAAATACACACACACACGCACATATATA [CACACA_site7875]” is 10.2; for “TACATACATACATACATACACACATATATATATATA [CACACA_site1996]” it is 9.45; for “CACGCATACAGACACACACACACACCGATATATATA [CACACA_site8113]” it is 10.3.
The value for “AAAAAAAAAACAAATACACACGCACCCAAAAAAAAA [CACACA_site8166]” was 9.81; that for “TTAAACTTGAGACACACACACACACGGATATAAAAA [CACACA_site6495]” was 10.2; that for “TAATAAATAAATGACACACACACACCCAAAAAAAAA [CACACA_site2623]” was 10.2.
The value for “GAAATAGAGAAACACACACACATATATTTATGTATT [CACACA_site3967]” was 9.99.
“CACGCATACGGACACACACACACACCGATATATATA [CACACA_site4521]”: the “gcPBM binding intensity (ln)” value is 10.3.
The value for “AAAGAAAAAAAAAAAACACACAAAAAAAATCAAAAT [CACACA_site2871]” was 9.94; that for “TATAGATACAGATACACACACACACCGACATATATA [CACACA_site5832]” was 10.2.
The figure for “AACATATACACGAACACACACACATATAAATAAATA [CACACA_site6380]” is 9.96; for “TCATTCATATGTTACACACACACACGCACATAAAAA [CACACA_site7514]” it is 10.3; for “CGCATACACGGACACACACACACATATATATATATA [CACACA_site4520]” it is 10.1.

These data come from the supplement of paper PMC11417369.
